The nature of assay [1]: optical density shifts of acrAB sulA E. coli – strain DRC41, OD650, 48 h, E. coli filamentation inducer project, primary screen (AID 1152).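 Note: E. coli MC1000 strain DRC41 lacking acrAB efflux pump and sulA.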 The settings on record: higher = more signal, called active from +8 up or from −8 down.
Assay [2] in a line: probe aLefty1 binding on compound microarray – biochemical, small-molecule microarray, 635/667 nm fluorescence, primary screen (AID 1153).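 Note: score merges spot fluorescence with signal-to-noise ratio from the scanned slide images.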 The settings on record: higher = more signal.
Assay [3] can be described thus: plasmodial surface anion channel blockers, osmotic lysis – cell-based, P. falciparum Indochina, OD700, 1 h, primary screen (AID 1154). The settings on record: P. falciparum Indochina infected RBC osmotic lysis, higher = more signal, called active from +8 up or from −8 down.
Assay [4] is described as follows: plasmodial surface anion channel blockers, osmotic lysis – cell-based, P. falciparum Indochina, OD700, 2 h, primary screen (AID 1155).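 Note: lysis reports solute entry through the parasite surface anion channel PSAC.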 The settings on record: P. falciparum Indochina infected erythrocytes, higher = more signal, called active from +8 up or from −8 down.
A short description of assay [5]: changes in parasitized red cell lysis, either direction – P. falciparum Indochina, OD700, 3 h, PSAC antagonist project, primary screen (AID 1156). As to conditions: P. falciparum-infected erythrocytes, osmotic lysis, higher = more signal, called active from +8 up or from −8 down.
Assay [6] can be described thus: plasmodial surface anion channel blockers, osmotic lysis – cell-based, P. falciparum Indochina, OD700, 18 h, primary screen (AID 1157). The settings on record: P. falciparum Indochina infected erythrocytes, osmotic lysis OD700, 18 h; higher = more signal, called active from +8 up or from −8 down.
Assay [7] can be described thus: S6 kinase pathway phospho-S6 level changes – cell-based, A549, cytoblot, luminescence, serum-stimulated, primary screen (AID 1158).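 Note: serum-stimulated A549 lung adenocarcinoma cells; signal is phosphorylated S6 detected by cytoblot immunostaining with HRP secondary.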 The settings on record: 5 h, higher = more signal.
Assay [8] deals with NADPH oxidase 2 (Homo sapiens) (UniProt P04839). Nature of the assay: compounds shifting NOX2 Amplex Red fluorescence – cell-based, HEK293-NOX2, PMA-stimulated, NOX inhibitor project, primary screen (AID 1159). Note: test concentration not given here. As to conditions: 45 min, higher = more signal, called active from +8 up or from −8 down.
Assay [9] addresses NADPH oxidase 4 (Homo sapiens) (UniProt Q9NPH5). Description: compounds shifting NOX4 Amplex Red fluorescence – cell-based, HEK293-NOX4, tetracycline-induced, NOX inhibitor project, primary screen (AID 1160). The settings on record: HEK293-NOX4, Amplex Red H2O2 fluorescence, 45 min; higher = more signal, called active from +8 up or from −8 down.
Assay [10] addresses NADPH oxidase 5 (Homo sapiens) (UniProt Q96PH1). Nature of the assay: compounds shifting NOX5 Amplex Red fluorescence – cell-based, HEK293-NOX5, NOX inhibitor project, primary screen (AID 1161). As to conditions: HEK293-NOX5, ionomycin, 45 min, higher = more signal.

Where “and” joins values, the source holds several entries; their conditions need not be identical. Identical values can stand only once. Calls of active or inactive are those of the source.

NADPH oxidase 5 (Homo sapiens), sequence (Q96PH1 whole entry, looked up): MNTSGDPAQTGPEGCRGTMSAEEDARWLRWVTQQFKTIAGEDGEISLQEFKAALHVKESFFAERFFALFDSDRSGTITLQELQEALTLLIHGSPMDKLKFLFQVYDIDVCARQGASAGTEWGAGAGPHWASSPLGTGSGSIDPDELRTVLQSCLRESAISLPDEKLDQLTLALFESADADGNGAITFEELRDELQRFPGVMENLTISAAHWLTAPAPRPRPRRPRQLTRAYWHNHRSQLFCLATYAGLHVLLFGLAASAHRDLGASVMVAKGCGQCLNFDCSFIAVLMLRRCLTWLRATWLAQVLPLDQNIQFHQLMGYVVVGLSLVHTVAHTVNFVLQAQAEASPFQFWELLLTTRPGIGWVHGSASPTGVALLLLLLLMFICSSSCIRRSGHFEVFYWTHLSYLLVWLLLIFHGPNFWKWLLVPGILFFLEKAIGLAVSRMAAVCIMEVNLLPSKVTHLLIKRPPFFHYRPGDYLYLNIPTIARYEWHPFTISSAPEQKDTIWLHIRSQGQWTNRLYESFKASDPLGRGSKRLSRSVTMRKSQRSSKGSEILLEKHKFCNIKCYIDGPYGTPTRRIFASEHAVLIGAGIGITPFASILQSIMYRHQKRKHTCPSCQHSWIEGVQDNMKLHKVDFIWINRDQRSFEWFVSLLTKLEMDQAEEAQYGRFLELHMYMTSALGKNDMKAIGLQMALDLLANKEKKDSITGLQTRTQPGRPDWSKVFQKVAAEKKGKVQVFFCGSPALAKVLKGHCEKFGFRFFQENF
NADPH oxidase 4 (Homo sapiens), sequence (Q9NPH5 whole entry, looked up): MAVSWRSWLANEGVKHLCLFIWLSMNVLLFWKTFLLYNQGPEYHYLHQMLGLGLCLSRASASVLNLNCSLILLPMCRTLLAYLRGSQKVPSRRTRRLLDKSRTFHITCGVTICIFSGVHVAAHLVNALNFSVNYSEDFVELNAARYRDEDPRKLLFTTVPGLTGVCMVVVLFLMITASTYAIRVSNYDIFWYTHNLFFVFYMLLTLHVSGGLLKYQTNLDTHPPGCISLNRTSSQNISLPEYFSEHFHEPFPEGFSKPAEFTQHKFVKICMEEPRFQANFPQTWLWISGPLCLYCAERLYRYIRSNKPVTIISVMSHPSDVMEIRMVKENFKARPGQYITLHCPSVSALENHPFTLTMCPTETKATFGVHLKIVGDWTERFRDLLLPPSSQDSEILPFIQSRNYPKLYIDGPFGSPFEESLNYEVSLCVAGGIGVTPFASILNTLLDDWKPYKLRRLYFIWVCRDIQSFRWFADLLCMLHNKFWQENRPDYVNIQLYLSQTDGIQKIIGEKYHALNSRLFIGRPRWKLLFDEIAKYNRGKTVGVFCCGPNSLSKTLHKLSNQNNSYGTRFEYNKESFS
NADPH oxidase 2 (Homo sapiens), sequence (P04839 whole entry, looked up): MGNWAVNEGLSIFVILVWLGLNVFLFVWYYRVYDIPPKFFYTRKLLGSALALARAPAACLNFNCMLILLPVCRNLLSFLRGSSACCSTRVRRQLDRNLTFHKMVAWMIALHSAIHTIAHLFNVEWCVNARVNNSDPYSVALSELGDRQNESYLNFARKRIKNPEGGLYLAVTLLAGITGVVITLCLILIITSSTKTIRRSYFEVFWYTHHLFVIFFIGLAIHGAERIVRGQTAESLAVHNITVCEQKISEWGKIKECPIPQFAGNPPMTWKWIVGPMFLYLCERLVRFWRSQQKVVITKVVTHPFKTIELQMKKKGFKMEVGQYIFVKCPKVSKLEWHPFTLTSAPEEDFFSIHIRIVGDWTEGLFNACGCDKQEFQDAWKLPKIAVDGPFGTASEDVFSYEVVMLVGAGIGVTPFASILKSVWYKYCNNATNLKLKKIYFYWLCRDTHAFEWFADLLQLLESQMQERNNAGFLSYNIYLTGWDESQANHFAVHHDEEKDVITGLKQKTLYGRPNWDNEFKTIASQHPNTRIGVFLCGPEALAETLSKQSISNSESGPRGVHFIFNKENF

As to `COC(=O)C1=C(C)N(Cc2ccccc2)[C@]23O[C@](C(=O)OC)(C(=O)N2[C@@H]1c1ccccc1)[C@@H](c1ccccc1)[C@@H]3C(=O)c1ccccc1`, the z-score in assay [1] is -1.1 (inactive) and 0.116 (inactive); in assay [3], 1.17 (inactive) and 0.647 (inactive); in assay [4] it was -0.645 (inactive) and 0.238 (inactive); in assay [5], 0.372 (inactive) and 0.467 (inactive); in assay [6] it was -1.38 (inactive) and 0.0752 (inactive); in assay [7], 1.39 and 0.0227. For the same compound, the z-score is 2.38 (inactive) and 0.648 (inactive) in assay [8]; 0.856 (inactive) and 0.876 (inactive) in assay [9]; 2.66 and 1.46 in assay [10]. Besides, in [2], the composite z-score was -0.145 and -0.193.
`C=CCN(C(=O)C1N(c2c(Cl)cccc2CO)C(=O)C2C(C(=O)O)C3C=CC21O3)C(C)(C)C` (stereo not given): the z-score in assay [1] is 1.66 (inactive) and 1.99 (inactive); in assay [3], 1.77 (inactive) and -0.973 (inactive); in [4] it was 0.821 (inactive) and -1.1 (inactive); in [5] it was 1.03 (inactive) and -0.229 (inactive); in assay [6], 0.604 (inactive) and -1.54 (inactive); in assay [7], 0.442 and 1.04. Moreover, the z-score was 0.961 (inactive) and 0.116 (inactive) in assay [8]; -0.288 (inactive) and -0.645 (inactive) in assay [9]; 0.788 and -0.335 in [10]. Also, in [2], the composite z-score is -0.945 and -0.0547.
Turning to `C[C@@H](ON=C1[C@H]2CCn3c(=O)n(-c4ccccc4)c(=O)n3[C@H]2[C@H](O)[C@@H]2O[C@H]12)c1cn([C@H](CO)Cc2ccccc2)nn1`, the z-score in [1] is 0.328 (inactive); in assay [3] it was 0.508 (inactive); in assay [4], 0.461 (inactive); in assay [5], 0.373 (inactive); in assay [6], 0.367 (inactive); in assay [7], 0.164. Further, the z-score in assay [8] was -0.622 (inactive); in [9], -0.268 (inactive); in assay [10], 0.259. In [2], this compound registered a composite z-score of -0.049.
Take `C=CCN(CCCC)C(=O)C1N(c2ccc(CCO)cc2)C(=O)C2C(C(=O)O)C3C=CC21O3` (stereo not given): the z-score was 0.516 (inactive) and 1.32 (inactive) in assay [1]; -0.245 (inactive) and 0.903 (inactive) in assay [3]; -0.186 (inactive) and -0.13 (inactive) in assay [4]; -0.874 (inactive) and -0.244 (inactive) in assay [5]; 0.113 (inactive) and -0.183 (inactive) in assay [6]; 0.799 and -0.202 in assay [7]. Also, the z-score in [8] was -0.212 (inactive) and 1.49 (inactive); in assay [9], 0.0383 (inactive) and -1.09 (inactive); in assay [10], -0.437 and 0.534. Moreover, in assay [2], the composite z-score was -0.103 and 0.778.
For `CCOC(=O)[C@@H]1CC=C2CC1C(=O)N1CCC[C@@H]1[C@H]2O[Si](C)(C)C(C)(C)C` (stereo not given in full), the z-score was -1.02 (inactive) and -0.796 (inactive) in assay [1]; -0.0845 (inactive) and 0.699 (inactive) in assay [3]; -0.474 (inactive) and 0.0056 (inactive) in assay [4]; -0.495 (inactive) and 0.882 (inactive) in assay [5]; -0.0374 (inactive) and 0.133 (inactive) in [6]; 0.308 and -0.0299 in assay [7]. In addition, the z-score in [8] was -0.0861 (inactive) and -0.161 (inactive); in [9] it was 1.2 (inactive) and -0.116 (inactive); in [10], -1.02 and -2.48. For the same compound, the composite z-score in assay [2] is -0.199 and -0.417.
In the case of `COc1ccc(O[C@H]2C=C[C@@H](c3ccccc3)O[C@@H]2COC(=O)CCC(C)=NO[C@H](C)c2cn([C@H](CO)Cc3ccccc3)nn2)cc1`, the z-score was 0.756 (inactive) and 0.0906 (inactive) in assay [1]; 14.1 (active) and 13.6 (active) in assay [3]; 1.6 (inactive) and 2.16 (inactive) in [4]; 2.07 (inactive) and 1.09 (inactive) in assay [5]; 0.711 (inactive) and 0.907 (inactive) in assay [6]; -0.112 and -0.835 in assay [7]. Also, the z-score is -2.32 (inactive) and -2.14 (inactive) in assay [8]; 0.0167 (inactive) and -2.56 (inactive) in assay [9]; -1.63 and -3.66 in assay [10]. Also, the composite z-score in assay [2] is 0.273 and -0.553.
On to `C=C[C@@H](C)[C@@H](O)c1ccc(OCCO)cc1`, for which the z-score in assay [1] is 0.155 (inactive) and 1.8 (inactive); in [3], 1.23 (inactive) and 0.481 (inactive); in assay [4] it was 0.568 (inactive) and -0.311 (inactive); in assay [5], 0.321 (inactive) and -0.929 (inactive); in assay [6] it was 0.281 (inactive) and -0.873 (inactive); in [7], 0.0021 and 0.856. Also, the z-score in [8] is -0.228 (inactive) and -0.985 (inactive); in [9], -0.115 (inactive) and -0.247 (inactive); in [10], -0.0389 and -0.521. For the same compound, in assay [2], the composite z-score is -0.237 and -0.102.
As for `CCCC[C@@H]1CN2[C@H](c3ccc(Br)cc3)[C@@H](C)CC[C@H]2C(=O)O1`, the z-score in assay [1] was 0.469 (inactive) and -0.0124 (inactive); in [3], 1.56 (inactive) and 1.12 (inactive); in assay [4] it was 0.395 (inactive) and 0.586 (inactive); in assay [5], 1.2 (inactive) and -0.241 (inactive); in [6] it was 0.492 (inactive) and 0.318 (inactive); in assay [7] it was 0.57 and -0.262. The z-score in assay [8] was 0.203 (inactive) and -0.527 (inactive); in assay [9], 0.332 (inactive) and -0.0635 (inactive); in assay [10], -0.884 and -1.79. The composite z-score in assay [2] is -0.308 and -0.0132.
`CC[C@@H]1C(Sc2ccccc2)C(C(=O)O)[C@H](c2ccc(C)cc2)N1S(=O)(=O)c1ccc(C)cc1` (stereo not given in full): the z-score in [1] is -1.08 (inactive) and -0.135 (inactive); in assay [3] it was 0.519 (inactive) and -0.178 (inactive); in assay [4], 0.677 (inactive) and -0.514 (inactive); in [5], -0.0111 (inactive) and -0.657 (inactive); in assay [6], 0.683 (inactive) and -2.21 (inactive); in [7] it was -0.473 and 0.388. For the same compound, the z-score in assay [8] is 0.668 (inactive) and 0.333 (inactive); in [9], 0.464 (inactive) and 0.356 (inactive); in assay [10] it was 2.07 and 0.173. For the same compound, the composite z-score in assay [2] is 0.417 and -0.214.

(Values after PubChem BioAssay.)
